Data taken from the supplement of paper PMC10849652.
About 8,800 targets were measured; listed, in parts, are those with a hit and a random draw of the rest. About 0.5% of all pairs of compound and target were hits. A number with no mark means an inactive call.

Tests used:
Assay in all cases: log2 fold change, soluble protein after heating vs DMSO (PISA); higher = thermal stabilisation; K562 lysate, 10 uM; active = over 0.2 and 3.5 SD of the protein, either way, in both replicates (recomputed)
[1] = compound: NCC(=O)Nc1ccc(-n2nc(C(F)(F)F)cc2-c2ccc3c(ccc4ccccc43)c2)cc1
Summary of the method: (§1)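 Dounce homogenisation of K562 pellets in PBS pH 7.4 with 1 mM MgCl2 produced a crude extract, used at 1 mg/mL protein. Exposure to 10 μM compound lasted 30 min, and aliquots were then heated for 3 min across 48°C-58°C, pooled and brought to 0.5% NP-40 at 4°C. The supernatant after 21,000xg for 90 min was quantified by TMTpro 16plex LC-MS/MS with channel sums equalised. Duplicate values are given as log-two fold change in thermal stability relative to solvent controls.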

vorinostat = compound: O=C(CCCCCCC(=O)Nc1ccccc1)NO [vorinostat]
Summary of the method: as §1

silmitasertib = compound: O=C(O)c1ccc2c(c1)nc(Nc1cccc(Cl)c1)c1ccncc12 [silmitasertib]
Summary of the method: as §1

[2] = compound: O=C1NC(=O)C(c2cnc3ccccn23)=C1c1cn2c3c(cc(F)cc13)CN(C(=O)N1CCCCC1)CC2
Summary of the method: as §1

entospletinib = compound: c1cn2cc(-c3ccc4cn[nH]c4c3)nc(Nc3ccc(N4CCOCC4)cc3)c2n1 [entospletinib]
Summary of the method: as §1

Sequence of UniProt Q14687 (Q14687 whole entry, looked up): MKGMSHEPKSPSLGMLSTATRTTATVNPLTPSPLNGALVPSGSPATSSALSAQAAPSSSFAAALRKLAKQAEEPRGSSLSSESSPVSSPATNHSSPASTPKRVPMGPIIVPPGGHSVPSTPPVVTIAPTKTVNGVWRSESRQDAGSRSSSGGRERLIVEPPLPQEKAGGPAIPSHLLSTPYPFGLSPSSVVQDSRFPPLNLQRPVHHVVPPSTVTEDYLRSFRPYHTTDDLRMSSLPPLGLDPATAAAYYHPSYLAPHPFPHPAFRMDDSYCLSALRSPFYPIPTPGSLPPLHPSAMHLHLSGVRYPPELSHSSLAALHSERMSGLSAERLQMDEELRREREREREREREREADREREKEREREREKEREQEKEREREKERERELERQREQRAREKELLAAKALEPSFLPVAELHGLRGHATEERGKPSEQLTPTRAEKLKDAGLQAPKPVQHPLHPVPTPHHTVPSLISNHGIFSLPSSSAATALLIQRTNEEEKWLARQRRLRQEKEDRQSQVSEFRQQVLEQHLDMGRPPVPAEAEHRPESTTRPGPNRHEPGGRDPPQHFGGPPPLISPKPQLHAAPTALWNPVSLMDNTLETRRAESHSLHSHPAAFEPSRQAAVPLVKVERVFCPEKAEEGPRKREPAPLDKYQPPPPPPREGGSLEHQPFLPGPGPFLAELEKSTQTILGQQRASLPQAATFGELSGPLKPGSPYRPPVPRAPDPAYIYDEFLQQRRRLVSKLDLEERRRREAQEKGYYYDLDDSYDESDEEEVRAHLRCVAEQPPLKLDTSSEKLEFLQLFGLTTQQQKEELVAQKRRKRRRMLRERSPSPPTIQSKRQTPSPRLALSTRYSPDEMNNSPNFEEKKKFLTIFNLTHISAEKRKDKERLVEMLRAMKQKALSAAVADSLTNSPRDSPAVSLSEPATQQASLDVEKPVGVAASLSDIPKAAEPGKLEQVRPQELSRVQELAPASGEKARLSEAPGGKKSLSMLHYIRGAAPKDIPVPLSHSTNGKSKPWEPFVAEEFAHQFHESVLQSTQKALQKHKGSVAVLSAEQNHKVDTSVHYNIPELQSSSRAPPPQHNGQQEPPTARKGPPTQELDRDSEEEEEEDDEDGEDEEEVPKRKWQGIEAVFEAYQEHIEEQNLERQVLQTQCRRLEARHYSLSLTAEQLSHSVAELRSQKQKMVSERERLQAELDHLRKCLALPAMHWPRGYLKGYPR
Sequence of UniProt Q99871 (Q99871 whole entry, looked up): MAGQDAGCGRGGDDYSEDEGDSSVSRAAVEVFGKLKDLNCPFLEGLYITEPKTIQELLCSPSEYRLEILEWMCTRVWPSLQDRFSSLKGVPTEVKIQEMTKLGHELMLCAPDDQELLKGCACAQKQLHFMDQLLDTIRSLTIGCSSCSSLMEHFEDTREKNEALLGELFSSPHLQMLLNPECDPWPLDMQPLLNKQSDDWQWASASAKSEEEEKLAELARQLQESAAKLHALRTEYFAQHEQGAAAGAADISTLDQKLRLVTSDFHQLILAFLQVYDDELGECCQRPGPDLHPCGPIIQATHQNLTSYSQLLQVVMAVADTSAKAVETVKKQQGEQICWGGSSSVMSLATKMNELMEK
Sequence of UniProt Q14145 (Q14145 whole entry, looked up): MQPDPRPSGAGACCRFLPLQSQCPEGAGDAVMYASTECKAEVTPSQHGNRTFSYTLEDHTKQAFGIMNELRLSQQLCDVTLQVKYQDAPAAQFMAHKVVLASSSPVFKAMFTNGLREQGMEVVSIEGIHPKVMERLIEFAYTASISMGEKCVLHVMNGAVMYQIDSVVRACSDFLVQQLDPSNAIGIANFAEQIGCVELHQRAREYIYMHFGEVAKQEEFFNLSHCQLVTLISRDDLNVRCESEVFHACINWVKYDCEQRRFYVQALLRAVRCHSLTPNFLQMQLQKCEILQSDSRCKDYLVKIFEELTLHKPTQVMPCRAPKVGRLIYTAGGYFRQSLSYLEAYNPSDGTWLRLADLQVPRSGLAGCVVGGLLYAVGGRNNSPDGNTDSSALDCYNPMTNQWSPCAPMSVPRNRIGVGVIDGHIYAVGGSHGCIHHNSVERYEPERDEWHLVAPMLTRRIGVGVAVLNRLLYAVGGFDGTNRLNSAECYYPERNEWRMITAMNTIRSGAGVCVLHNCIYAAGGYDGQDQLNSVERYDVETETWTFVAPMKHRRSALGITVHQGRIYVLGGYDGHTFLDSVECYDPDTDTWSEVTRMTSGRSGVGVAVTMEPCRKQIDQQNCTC
Sequence of UniProt Q9H6D7 (Q9H6D7 whole entry, looked up): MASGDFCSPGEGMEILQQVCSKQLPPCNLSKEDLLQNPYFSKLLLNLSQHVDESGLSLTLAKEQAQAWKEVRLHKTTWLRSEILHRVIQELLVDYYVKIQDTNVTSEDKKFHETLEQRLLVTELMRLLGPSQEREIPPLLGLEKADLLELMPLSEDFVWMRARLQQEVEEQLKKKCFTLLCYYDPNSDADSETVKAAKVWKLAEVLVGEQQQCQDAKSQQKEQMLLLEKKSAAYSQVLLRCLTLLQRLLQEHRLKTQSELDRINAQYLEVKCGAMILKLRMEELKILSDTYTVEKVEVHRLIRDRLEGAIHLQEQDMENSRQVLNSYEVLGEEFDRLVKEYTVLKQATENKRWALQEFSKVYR
Sequence of UniProt Q9Y5Q9 (Q9Y5Q9 whole entry, looked up): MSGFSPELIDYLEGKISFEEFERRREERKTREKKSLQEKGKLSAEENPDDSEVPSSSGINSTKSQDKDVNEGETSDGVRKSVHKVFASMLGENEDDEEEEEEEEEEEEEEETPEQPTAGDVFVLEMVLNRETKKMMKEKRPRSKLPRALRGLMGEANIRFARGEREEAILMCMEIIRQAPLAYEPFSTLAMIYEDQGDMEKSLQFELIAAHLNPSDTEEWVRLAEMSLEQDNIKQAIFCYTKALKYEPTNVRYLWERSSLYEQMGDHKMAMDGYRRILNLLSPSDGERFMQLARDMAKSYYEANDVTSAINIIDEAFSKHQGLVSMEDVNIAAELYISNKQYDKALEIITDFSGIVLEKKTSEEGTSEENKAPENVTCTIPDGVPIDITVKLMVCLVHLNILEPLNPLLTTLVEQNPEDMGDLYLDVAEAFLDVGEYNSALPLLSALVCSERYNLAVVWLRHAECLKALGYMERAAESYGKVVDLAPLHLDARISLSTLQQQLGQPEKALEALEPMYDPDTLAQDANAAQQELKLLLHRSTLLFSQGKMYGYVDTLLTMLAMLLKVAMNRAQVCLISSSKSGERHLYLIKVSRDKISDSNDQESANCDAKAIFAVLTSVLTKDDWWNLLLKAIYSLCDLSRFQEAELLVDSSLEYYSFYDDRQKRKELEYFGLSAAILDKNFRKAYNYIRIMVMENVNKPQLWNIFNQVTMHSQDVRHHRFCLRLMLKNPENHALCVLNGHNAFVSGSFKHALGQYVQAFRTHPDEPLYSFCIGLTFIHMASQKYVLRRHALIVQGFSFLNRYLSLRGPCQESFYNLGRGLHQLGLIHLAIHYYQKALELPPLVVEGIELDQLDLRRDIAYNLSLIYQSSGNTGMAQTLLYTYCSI
Sequence of UniProt Q01628 (Q01628 whole entry, looked up): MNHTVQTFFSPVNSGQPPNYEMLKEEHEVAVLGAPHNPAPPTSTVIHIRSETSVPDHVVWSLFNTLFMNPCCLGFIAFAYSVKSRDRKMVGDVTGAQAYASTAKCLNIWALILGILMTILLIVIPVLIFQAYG
Sequence of UniProt Q5T447 (Q5T447 whole entry, looked up): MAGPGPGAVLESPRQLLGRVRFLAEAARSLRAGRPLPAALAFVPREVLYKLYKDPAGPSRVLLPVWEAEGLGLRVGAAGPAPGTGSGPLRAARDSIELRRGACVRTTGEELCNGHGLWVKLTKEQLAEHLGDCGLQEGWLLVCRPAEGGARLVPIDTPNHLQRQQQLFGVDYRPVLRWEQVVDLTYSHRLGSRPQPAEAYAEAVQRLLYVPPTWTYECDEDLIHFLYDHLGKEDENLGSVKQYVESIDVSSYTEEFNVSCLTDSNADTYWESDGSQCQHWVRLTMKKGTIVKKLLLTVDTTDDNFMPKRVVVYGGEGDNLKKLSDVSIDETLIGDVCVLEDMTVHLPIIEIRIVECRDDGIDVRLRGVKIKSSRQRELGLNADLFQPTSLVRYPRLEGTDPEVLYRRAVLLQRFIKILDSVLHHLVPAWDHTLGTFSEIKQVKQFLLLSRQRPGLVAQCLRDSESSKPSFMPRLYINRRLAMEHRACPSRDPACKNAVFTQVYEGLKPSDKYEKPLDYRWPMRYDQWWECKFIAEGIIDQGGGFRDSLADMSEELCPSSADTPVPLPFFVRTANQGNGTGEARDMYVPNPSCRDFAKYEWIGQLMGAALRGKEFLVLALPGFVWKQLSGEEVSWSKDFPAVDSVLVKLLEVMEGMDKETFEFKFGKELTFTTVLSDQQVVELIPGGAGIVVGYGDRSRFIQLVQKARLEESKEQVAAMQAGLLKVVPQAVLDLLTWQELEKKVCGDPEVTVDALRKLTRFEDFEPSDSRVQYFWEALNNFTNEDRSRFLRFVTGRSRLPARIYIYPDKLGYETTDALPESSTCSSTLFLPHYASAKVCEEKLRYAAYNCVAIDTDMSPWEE

| Target | log2 fold change [1] | log2 fold change (vorinostat) | log2 fold change (silmitasertib) | log2 fold change [2] | log2 fold change (entospletinib) |
| --- | --- | --- | --- | --- | --- |
| HAUS4 (UniProt Q9H6D7) | -0.022 | -0.255 (active) | 0.045 | -0.017 | -0.018 |
| KEAP1 (UniProt Q14145) | -0.019 | -0.262 (active) | -0.008 | -0.022 | 0.001 |
| IFITM3 (UniProt Q01628) | -0.02 | 0.067 | -0.129 | 0.069 | 0.059 |
| HECTD3 (UniProt Q5T447) | -0.015 | -0.253 (active) | 0.109 | -0.02 | 0.022 |
| GTF3C3 (UniProt Q9Y5Q9) | -0.007 | -0.291 (active) | 0.018 | 0.011 | -0.052 |
| KDM5C (UniProt P41229) | 0.039 | -0.282 (active) | 0.015 | 0 | 0.003 |
| GSE1 (UniProt Q14687) | 0.029 | -0.286 (active) | -0.006 | -0.006 | -0.017 |
| H4C1 (UniProt P62805) | 0.043 | 0.09 | 0.007 | -0.038 | -0.057 |
| HAUS7 isoform 2 (UniProt Q99871) | -0.091 | -0.416 (active) | -0.029 | -0.026 | -0.124 |
